Results on 94 compounds are retold here after PubChem BioAssay AID2315 (National Center for Advancing Translational Sciences (NCATS), 2010).

Screen size: about 290,000 compounds; about 27,000 (9.3%) were called active. Only a selection was taken, and actives are over-represented in it overall. Values without a mark were called inactive. Rule as the data show it: active = inhibition mostly above about 28% (no sharp cut-off); inactive = mostly below about 43%.

The test can be described thus: A qHTS for Small Molecule Inhibitors of Shiga Toxin. Also: 0% is about no effect. Particulars: Vero cells, Shiga toxin protein synthesis inhibition reporter; at 38.7 µM, stronger effect = higher value. In general terms: qHTS replaces the single test concentration by a dilution series.
A word on the inhibition: it is the drop in the measured response relative to a control, in per cent. `CCOC(CNC(=O)C(=O)NCC(c1ccco1)N1CCN(c2ccc(OC)cc2)CC1)OCC` (centres undefined): the inhibition is 14.3%.

For `O=C(CC1C(=O)NCCN1C(=O)c1ccc([N+](=O)[O-])cc1)Nc1cccc(Cl)c1` (centres undefined), the inhibition was -30.7%.

For `COc1cc(-c2n[nH]c(=S)n2Cc2ccccc2)cc(OC)c1OC`, the inhibition is -7.08%.

For `CC(Oc1cccc(NC(=O)c2cccs2)c1)C(=O)c1ccccc1` (centres undefined), the inhibition is 36.4%.

With `CCn1c(SCC(=O)NNC(=O)c2ccc(OC)cc2)nnc1C(C)C`, the inhibition was -2.63%.

For `O=C(O)c1ccccc1C(=O)NC1=NN(c2ccccc2)CC1`, the inhibition is 3.05%.

On to `CC(=O)Nc1cccc(C(=O)Nc2nc(C)cs2)c1`, for which the inhibition was 42.6%.

As for `CCOCc1nnc(NC(=O)CCS(=O)(=O)Cc2ccccc2)s1`, the inhibition was -3.13%.

For the compound `O=C(COc1ccc2oc3c(c2c1)CCCC3)Nc1ccccn1`, the inhibition is 57.2% (active).

Take `C=CCNC(=O)c1csc(-c2ccccc2)n1`: the inhibition is 11.1%.

`CCOC(=O)C1C(c2ccc(O)cc2)NC(=O)NC1(O)C(F)(F)F` (centres undefined): the inhibition is -6.9%.

On to `O=C(COc1ccccc1)NCCc1nc2ccccc2[nH]1`, for which the inhibition is -37.8%.

On to `Cn1c(SCc2c(F)cccc2Cl)nnc1-c1cnccn1`, for which the inhibition is 119% (active).

For `CCCCN(C)CCCNC(=O)c1cc(-c2cccs2)nc2ccccc12`, the inhibition was -4.77%.

Regarding `O=C(Nc1ccc(-n2cccn2)cc1)C1CCN(Cc2ccsc2)CC1`, the inhibition is -3%.

In the case of `O=C(/C=C/NCc1ccc(F)cc1)c1ccccc1`, the inhibition is 61.7% (active).

Turning to `Cc1ccc2cc(/C=N/NC(=O)[C@@H]3CCCN3)c(Cl)nc2c1`, the inhibition was 54.3% (active).

In the case of `COc1ccccc1OC(C)C(=O)Nc1ccc(S(=O)(=O)Nc2nccs2)cc1` (centres undefined), the inhibition was -4.41%.

Regarding `CCC(C)NCC(=O)Nc1ccc([N+](=O)[O-])cc1C(=O)Nc1ccccc1F` (centres undefined), the inhibition was 13%.

In the case of `Cc1nc2cc(-c3ccc(F)cc3)nn2c(N2CCOCC2)c1C`, the inhibition is 62.6%.

On to `Cc1ccc(S(=O)(=O)CC(=O)Nc2nnc(C)s2)cc1`, for which the inhibition is -7.78%.

As for `O=C(NCc1ccco1)C1(c2ccc(Cl)cc2)CCCC1`, the inhibition is -3.65%.

Consider `Cc1cccc(NC(=O)c2cccnc2Cl)n1`, for which the inhibition is 21.6%.

For the compound `CC(C)=CCCC(C)CN1CCC(n2nccc2NC(=O)c2ccccc2)CC1` (centres undefined), the inhibition is -5.43%.

Turning to `CCN(CC)C(=O)c1sc2nc(-c3ccccc3)ccc2c1N`, the inhibition was 165% (active).

`CCCNC(=O)c1cnc(-c2ccccc2)nc1-c1ccccc1`: the inhibition was -8.32%.

On to `CC/C(=N\NC(=O)c1ccccc1O)c1c(O)n(Cc2ccccc2)c(=O)[nH]c1=O`, for which the inhibition was 58.6% (active).

For the compound `N#Cc1c(-c2ccc(F)cc2)nc(-c2ccccc2)[nH]c1=O`, the inhibition is -4.47%.

On to `COc1ccc(N2CCN(CCNC(=O)Nc3cc(Cl)ccc3Cl)CC2)cc1`, for which the inhibition is 4.24%.

Regarding `Cc1cc(C)cc(Oc2c(C(F)(F)F)oc3cc(OCC(=O)O)ccc3c2=O)c1`, the inhibition was -4.45%.

In the case of `Cc1nc2cc(NC(=O)NCc3ccccc3)ccc2o1`, the inhibition is 44.8% (active).

`CCc1cccc(CC)c1NC(=S)NCc1ccc2[nH]c(C)cc2c1`: the inhibition is -9.97%.

As to `C/C(=N\N(C)C)c1ccc(OCCOc2ccc([N+](=O)[O-])cc2)cc1`, the inhibition was 6.72%.

With `COc1ccc(-c2ccnc(SCC(=O)N3CCOCC3)n2)cc1`, the inhibition is 19.9%.

Turning to `COc1cc(C(=S)N2CCOCC2)ccc1O`, the inhibition is -13.2%.

Consider `CC(C)C[C@H]1CN=C(Nc2ccccc2)N1CC1CCCCC1`, for which the inhibition was 0.785%.

Take `COc1ccc(CNC(=O)CN(C(=O)c2csnn2)c2cnc3ccccc3c2)cc1`: the inhibition is -8.3%.

`Cc1cc(/C=N/Nc2ccc([N+](=O)[O-])cn2)c(C)n1-c1cccc(C(=O)O)c1`: the inhibition was 81.9% (active).

For the compound `CCCc1cc(C(=O)Nc2ccc(Cl)cn2)cs1`, the inhibition was 57.6% (active).

Consider `CS/C(=C\C(=O)c1ccco1)Nc1ccccc1Cl`, for which the inhibition is 53.1% (active).

`O=C(CCNC(=O)C1CCN(S(=O)(=O)c2ccccc2)CC1)NC1CC1`: the inhibition was -1.38%.

For `Cn1c(-c2ccc(F)cc2)cnc1SCC(=O)NNC(=O)Cc1ccccc1`, the inhibition is 18.3%.

In the case of `CN(CCC1CCOCC1)C(=O)CC1C(=O)NCCN1Cc1cccc(F)c1` (centres undefined), the inhibition is -4.33%.

Take `COc1cc(OC)cc(-c2nnc(SCC(=O)Nc3ccc(C(=O)O)cc3)s2)c1`: the inhibition is -9.81%.

Take `Cc1ccc2c(c1)N(CC(=O)N1CCC(O)CC1)C(=O)CO2`: the inhibition was 1.8%.

On to `O=C(CSc1ccc(-c2ccco2)nn1)NCc1ccc2c(c1)OCO2`, for which the inhibition is 25%.

Regarding `O=C(C1CCC(=O)N(C2CC2)C1)N1CCN(c2ccc(Cl)cc2)CC1` (centres undefined), the inhibition was -16%.

As to `CC1CCC(NC(=O)c2ccc(N3CCCC3=O)cc2)CC1` (centres undefined), the inhibition was 56.6% (active).

As to `S=C(Nc1cccc(Cl)c1)Nc1ccc2c(c1)OCCO2`, the inhibition was 61.2% (active).

Consider `Cc1cc(Cl)c2oc(C(=O)NC(C)c3ccncn3)c(C)c2c1` (centres undefined), for which the inhibition was 14.6%.

Take `O=C(O)CCc1cccnc1`: the inhibition is -4.95%.

As for `COc1ccc(NC(=S)N2N=CCC2c2ccccc2)cc1` (centres undefined), the inhibition is 88.7% (active).

Take `Cc1nc(C(=O)Nc2ccc(Cl)cc2)sc1C1(C)CC(c2ccccc2)=NO1` (centres undefined): the inhibition is -2.44%.

For the compound `CNC[C@H](CC1CCCCC1)NC[C@H](NCCC1CCCC1)[C@H](C)O`, the inhibition is -0.811%.

`O=C(c1cc(-c2ccc(O)cc2)on1)N1CCOCC1`: the inhibition is 62% (active).

On to `COc1cc(/C=C2/C(=O)ON=C2C)ccc1OCc1cccc(F)c1`, for which the inhibition was 55.1% (active).

As for `CCOc1cc(CN2CCCC(CO)(Cc3ccc(F)cc3F)C2)ccc1OC` (centres undefined), the inhibition was 1.36%.

As to `CCOc1ccc(C(O)Cc2nc3ccccc3n2C)cc1` (centres undefined), the inhibition is 61.7% (active).

Regarding `S=C(NCCc1ccccc1)NCc1ccccc1Cl`, the inhibition was 18.4%.

Consider `COc1ccc(C(C(O)C(=O)c2c[nH]c3ccccc23)N2CCN(c3ccccc3)CC2)cc1` (centres undefined), for which the inhibition was -5.67%.

`O=C(NCCc1c[nH]c2ccccc12)C1CCN(Cc2ccc(Br)cc2)CC1`: the inhibition is -4.77%.

Consider `Cc1ccccc1NC(=O)C1CCN(C(=O)NC2CCCCC2)CC1`, for which the inhibition is -5.42%.

Consider `CCOc1ccc(N2C(=O)CC(N(O)c3ccccc3)C2=O)cc1` (centres undefined), for which the inhibition is 100% (active).

With `O=C(CC(n1cncn1)C(Cl)(Cl)Cl)c1ccc([N+](=O)[O-])cc1` (centres undefined), the inhibition is -7.92%.

As for `COCC1CCN(C(=O)C2CCC(=O)N(CC3CCCCC3)C2)CC1` (centres undefined), the inhibition was 19.8%.

Take `Cc1ccc(CN2C(=O)N/C(=C/c3cc(C)n(-c4ccccn4)c3C)C2=O)cc1`: the inhibition is 31.1%.

`CCSc1nsc(NC(=O)Nc2cccc(C(C)=O)c2)n1`: the inhibition is 41.5% (active).

For the compound `CCOc1ccc(C(=O)Nc2c3c(nn2-c2ccccc2)CS(=O)(=O)C3)cc1`, the inhibition was -5.21%.

Regarding `CCc1ccc2c(c1)C1(NN=C(c3ccccc3)S1)C(=O)N2` (centres undefined), the inhibition is 105% (active).

On to `O=C(N/N=C\c1cc2c(cc1Cl)OCO2)c1ccc(Br)s1`, for which the inhibition was -3.59%.

Take `COc1ccc(N2CCN(C(=O)CCc3nc(-c4ccc(C)cc4)no3)CC2)cc1`: the inhibition was -8.71%.

`CCOC(=O)c1c(S(=O)(=O)Nc2cccc(Cl)c2)c(C)n(C)c1C`: the inhibition was -10.6%.

`CC(C)C(=O)NCc1cc(-c2ccc(Cl)cc2)no1`: the inhibition was 10.8%.

`O=C(COc1ccc(Cl)cc1Cl)NCCCNC(=O)c1cnccn1`: the inhibition is -3.62%.

As for `Cc1ccc(O)c(CNc2nc3ccccc3[nH]2)c1`, the inhibition is 30.6%.

Consider `Cc1ccc(CNC(=O)Cn2cnc(S(=O)(=O)N3CCCCC3)c2)o1`, for which the inhibition is 0.422%.

Turning to `CC1CC(C)CN(CCCNC(=O)c2csc3c2CCCCC3)C1` (centres undefined), the inhibition was -1.88%.

For the compound `COC(=O)N/N=C/c1ccc(/C=N/NC(=O)OC)cc1`, the inhibition is -9.65%.

As to `O=C(CCc1ccccc1)NNC(=O)COc1ccc(Cl)cc1`, the inhibition is -14.5%.

In the case of `CCN(CC)CCCNC(=O)c1cn(C)c2ccc(S(=O)(=O)N(C)C3CCCCC3)cc2c1=O`, the inhibition was -11.8%.

For `COCCn1c(SCC(=O)Nc2cc(Cl)ccc2OC)nc2c(c1=O)SC(C)C2` (centres undefined), the inhibition was 4.22%.

`COc1ccc(C(=O)Nc2nc(-c3ccc(S(=O)(=O)N4CCOCC4)cc3)cs2)cc1`: the inhibition was -8.19%.

On to `CCOC(=O)c1cc(C(=O)Nc2ccc(S(=O)(=O)Nc3ccc(OC)cc3)cc2)nn1C`, for which the inhibition was 5.33%.

In the case of `COc1cccc(C(=O)CC(=O)C(=O)Nc2ccc([N+](=O)[O-])cc2C)c1`, the inhibition was 4.12%.

Take `C=CCC1=C/C(=C\c2c(N)n3nc(CC(=O)N4CCOCC4)sc3nc2=O)C=C(OC)C1=O`: the inhibition was -1.44%.

As to `COc1cccc(NC(=O)CN(C)C(=O)c2ccccc2CCc2ccccc2)c1`, the inhibition was 16.1%.

As for `COC(=O)C1=CN(c2ccc(F)c(F)c2)C=C(C(=O)OC)C1c1ccc([N+](=O)[O-])cc1`, the inhibition was 3.77%.

Turning to `C=CCn1c(SCC(=O)NCC2CCCO2)nc2sc(C)c(C)c2c1=O` (centres undefined), the inhibition was -9.53%.

Consider `Cc1cc(C(=O)N/N=C\C(Br)=C\c2ccccc2)c(C)o1`, for which the inhibition is 54.6%.

In the case of `O=C(NCCc1nnc2ccc(SCC(=O)N3CCOCC3)nn12)c1ccccc1`, the inhibition is -1.17%.

On to `CCOC(=O)N1CCN(Cc2nnc(-c3ccccc3Cl)o2)CC1`, for which the inhibition was -5.19%.

`CC(C)CC(CCc1ccccc1)OS(N)(=O)=O` (centres undefined): the inhibition is 7.41%.

Turning to `CC(C)CC(O)C1CCN(C(=O)CCc2nnc(-c3ccc4c(c3)OCO4)o2)CC1` (centres undefined), the inhibition is -6.93%.

Take `CCOc1cc(CN2CCN(C(=O)CC(C)C)CC2)ccc1OC`: the inhibition was 21.9%.
